The record followed here is PubChem BioAssay AID1851 (National Center for Advancing Translational Sciences (NCATS), 2009).

The whole screen tested about 16,000 compounds, of which about 5,800 (36%) were called active. About 23% were inconclusive and are not listed. This is one part of the list. Unmarked numbers belong to inactive results. The call rests on the fitted dose curve; in most records, active means well fitted curve in the direction sought with a large enough effect; inconclusive means small, poorly fitted or top-dose-only effect, or effect the other way; inactive means no such curve, though single readings can be large or run the other way.
On the % scale 0 is the no-effect control and ±100 the full control effect.

Sequence of Cytochrome P450 2C19 (Homo sapiens) (P33261 whole entry, looked up): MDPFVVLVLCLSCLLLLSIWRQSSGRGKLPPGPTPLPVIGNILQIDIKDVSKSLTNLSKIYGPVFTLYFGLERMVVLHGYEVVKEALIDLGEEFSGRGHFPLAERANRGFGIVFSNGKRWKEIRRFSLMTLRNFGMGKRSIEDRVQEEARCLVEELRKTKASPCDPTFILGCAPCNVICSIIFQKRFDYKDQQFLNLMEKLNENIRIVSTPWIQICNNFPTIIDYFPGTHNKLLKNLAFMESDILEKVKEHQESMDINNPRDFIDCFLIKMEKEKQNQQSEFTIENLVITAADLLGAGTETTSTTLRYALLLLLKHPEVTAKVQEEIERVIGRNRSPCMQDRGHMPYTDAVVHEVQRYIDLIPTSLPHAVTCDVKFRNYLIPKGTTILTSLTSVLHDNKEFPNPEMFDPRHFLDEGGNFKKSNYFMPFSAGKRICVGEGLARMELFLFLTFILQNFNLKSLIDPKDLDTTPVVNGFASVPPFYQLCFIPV

The assay has as its target Cytochrome P450 2C19 (Homo sapiens) (UniProt P33261). Description: Cytochrome panel assay with activity outcomes. The settings on record: recombinant CYP, pro-luciferin dealkylation, luminescence, p450-cyp2c19; series mostly up to 57.1 µM.
A word on the AC50: it is the midpoint of the concentration-response curve, whichever way the signal moves. With `CCNc1ncc2nc(CCc3ccccc3)c(=O)n(Cc3cccc(OC)c3)c2n1`, the AC50 is 6.31 µM (active).
Still for that read-out and setting: next, `CCCc1nnc(SCC(=O)N2CCCC(C)C2)n1CC1CCCO1` (centres undefined): “inactive”; `CCc1ccc(OCC(=O)NNC(=O)CSc2ncnc3sc(C)c(C)c23)cc1`: 11.2 µM (active); `Cc1ccnc(NS(=O)(=O)c2ccc(N)cc2)n1`: “inactive”.
Same read-out and setting: next, `Cn1cccc1C(=O)N1CCC[C@@]2(CCN(Cc3nccs3)C2)C1`: “inactive”; `CN(C)C(=O)c1ccc(-c2ccc3ncnc(Nc4ccccc4)c3c2)cc1`: “inactive”; `CN(C)/C(CN1CCN(C=O)CC1)=C1\N=C(c2ccccc2)OC1=O`: “inactive”.
Regarding `CCC(CC)C(=O)Nc1c2cnn(-c3ccccc3)c2nc(=O)n1-c1ccccc1`, the AC50 result was “inactive”.
As to `CO[C@@H]1COC(=O)CCC[C@@H](C)[C@H](OC)COC(=O)CCC[C@H]1C`, the activity, negative = inhibition is 5.51% [at 11.4 µM].
In the case of `O=C(NCCNc1ccc([N+](=O)[O-])cc1)c1ccccc1Br`, the AC50 is 7.94 µM (active).
Same read-out and setting: next, `CN(C)c1nc2c(c(=O)[nH]c(=O)n2C)n1Cc1ccccc1Br`: “inactive”; `COc1ccc(-c2cc(=O)c3c(O)cc(O)cc3o2)cc1`: 1 µM (active).
As to `CN(C)CCNC(=O)Cn1nc(-c2ccc(Cl)cc2)ccc1=O`, the AC50 result is “inactive”.
The same measure, in the same setting: next, `O=C(c1ccccc1)c1nn(-c2ccccc2)c(=O)cc1C(F)(F)F`: 1.58 µM (active); `CC(C)CN1CCC2(CC1)CCN(C(=O)c1csnn1)CC2`: “inactive”.
`CCOC(=O)COc1ccc(/C=C/[N+](=O)[O-])c(OCC(=O)OCC)c1`: the AC50 is 6.31 µM (active).
For the compound `CC(=O)OCC1=C(C(=O)O)N2C(=O)[C@@H](NC(=O)CSc3ccncc3)[C@@H]2SC1`, the AC50 result is “inactive”.
On to `Clc1ccc2c(NCCNC3CCCCC3)ccnc2c1`, for which the activity, negative = inhibition was 41% [at 11.4 µM].
With `Cc1cc(C)c(C(N)=O)c(NC(=O)Nc2ccccc2)n1`, the AC50 entry was “inactive”.
Consider `FC(F)(F)c1cc(CN2CCCC3(CCNCC3)C2)cc(C(F)(F)F)c1`, for which the AC50 result was “inactive”.
As to `CC[N+](CC)(CC)CC(=O)Nc1c(C)cccc1C`, the AC50 result was “inactive”.
Same read-out and setting: next, `Cc1c(C(=O)N2CCCCCC2)nnn1-c1nonc1N`: 7.94 µM (active); `N[C@@]1(C(=O)O)CN[C@H](C(=O)O)C1`: “inactive”; `N#CCCn1c(=O)c(-c2cc(F)cc(F)c2)nc2cnc(Nc3ccccc3)nc21`: “inactive”.
The same measure, in the same setting: the same measure for `COCCNc1ncnc2ccc(-c3ccccc3C(F)(F)F)cc12`: 6.31 µM (active); for `Cc1ccc(C(=O)NC2CCCCCC2)cc1N1CCCC1=O`: “inactive”; for `CCOc1ccccc1NC(=O)CN1CCC(NC(=O)c2ccccc2)CC1`: 1 µM (active).
For the compound `COc1ccc(NC(=O)CCNS(=O)(=O)c2ccc3c(c2)CCC(=O)N3)cc1`, the AC50 result was “inactive”.
With `CCC(NC(=O)c1ccccc1NC(=O)c1ccco1)C(=O)NC1CCCCC1` (centres undefined), the concentration at half-maximal activity (AC50) is 15.8 µM (active).
